Measurements: PMC7819943, “Rice protein-binding microarrays: a tool to detect cis-acting elements near promoter regions in rice”
Over roughly 68,000 sequences, “fluorescence intensity (a.u.)” has its median near 9,100; the highest 2% begin near 16,000. The sample as a whole holds a higher share of the highest values than the screen did.

Target: OsWRKY34 (Oryza sativa, UniProt Q0JBA9 1-250)
Assay: protein-binding microarray (RPBM); PBS, 2% BSA, 51.3 ng/ul salmon testes DNA, 50 uM zinc acetate, 200 nM TF, 25 C, 1 h; high values mean tight binding
Settings: protein: recombinant; tags: N-terminal polyhistidine and DsRed monomer fusion (pET32a); label: CyDye5-dUTP incorporated in the synthesized complementary strand; 3' TTTTT single-stranded linker to array surface; dsDNA, one strand shown
Method in brief: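 Binding signal is defined as the fluorescence intensity of each feature in arbitrary units, read on an Axon 4000B scanner. Transcription factors with N-terminal polyhistidine and DsRed fusions came from E. coli BL21-CodonPlus and were purified on Ni–NTA. They were incubated at 200 nM for 1 h at 25 °C on a custom Agilent array that had been made double-stranded with Cy5-dUTP, with 50 µM zinc acetate present, and the array was washed.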

Sequence of OsWRKY34 (Q0JBA9 entry or part of it): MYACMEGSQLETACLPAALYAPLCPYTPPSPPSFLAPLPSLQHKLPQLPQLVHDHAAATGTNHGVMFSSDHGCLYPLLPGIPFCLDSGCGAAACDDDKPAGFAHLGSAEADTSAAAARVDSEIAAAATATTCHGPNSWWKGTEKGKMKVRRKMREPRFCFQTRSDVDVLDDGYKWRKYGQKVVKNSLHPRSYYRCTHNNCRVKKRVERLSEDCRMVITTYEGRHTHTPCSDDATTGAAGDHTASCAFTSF

Row | Sequence | binding signal
1 | TGTTGTTTTGGTCTACAGTTGTCTTTTGAGTTGTTGTATTCGGAGTCACCTAGTGCAG | 12200 fluorescence intensity (a.u.)
2 | GGAGTGTGGCGGAGCGGGAGTTCGCGGGCGGACGGCGGGGCGGAGTCACCTAGTGCAG | 11700 fluorescence intensity (a.u.)
3 | TGTTAACTTTTTAGTACGTGTTTGACTATTCGTTTTATTCCGGAGTCACCTAGTGCAG | 12800 fluorescence intensity (a.u.)
4 | TTTAATGTATCACACCGTTAATTTTTTTTCAACGTTTGACCGGAGTCACCTAGTGCAG | 8900 fluorescence intensity (a.u.)
5 | TCTTCTTTTGTTGTCTTCTGCTATCCAATCTCTTGTCAAACGGAGTCACCTAGTGCAG | 10500 fluorescence intensity (a.u.)
6 | ACCATTGATTTTTCAGTACGTGTTTGACCATTCGTCTTATCGGAGTCACCTAGTGCAG | 13300 fluorescence intensity (a.u.)
7 | TTGTGGCAATGGCGGCGGTGGCGGTGGCGGTTGGGGTGGCCGGAGTCACCTAGTGCAG | 11500 fluorescence intensity (a.u.)
8 | CCGCTCCGTTTTGTGTCGTTTTGTGTATTTTCTCCACTCACGGAGTCACCTAGTGCAG | 17400 fluorescence intensity (a.u.)
9 | GGGCTGTTATCTCTGATGTGTTTTCTGCCTCTCATGTCATCGGAGTCACCTAGTGCAG | 17000 fluorescence intensity (a.u.)
10 | TAGTTTTCTCATGTTCATCAATTTAAATACCTAACAATACCGGAGTCACCTAGTGCAG | 8180 fluorescence intensity (a.u.)
11 | TCCATTTCCCGCCGCCTCCCCTCTCGCGATCCATATCCATCGGAGTCACCTAGTGCAG | 8050 fluorescence intensity (a.u.)
12 | GTGCCTAACAATCTGCTGCTTTTTACCCGCCAAGTATCTTCGGAGTCACCTAGTGCAG | 8180 fluorescence intensity (a.u.)
13 | TGGATGATTTTGCCATTTTTTTCATTGCTGGTGCGGTGGTCGGAGTCACCTAGTGCAG | 8460 fluorescence intensity (a.u.)
14 | CGAGGGTTTGGGAGTCGGGGAATTCGGGGTTTGGGGCCGCCGGAGTCACCTAGTGCAG | 26700 fluorescence intensity (a.u.)
15 | GCACATGTTTGACCATTCATCTTATAAGAAAAAACTTTTGCGGAGTCACCTAGTGCAG | 8090 fluorescence intensity (a.u.)
16 | CTTTCTTTCTTTCTTTCTTCTTTTTTTTCTTTTTTTTTTGCGGAGTCACCTAGTGCAG | 8640 fluorescence intensity (a.u.)
17 | GCTTTTCTTTGTCCATCCATCTATCTTTTTCTCCATCTTTCGGAGTCACCTAGTGCAG | 8440 fluorescence intensity (a.u.)
18 | GTGGAGGCGCGGTGGGGTGGGGAAGGAGTGTGTTTCGTGTCGGAGTCACCTAGTGCAG | 15500 fluorescence intensity (a.u.)
19 | GGAGGGAGTAGTATATTGGGGATTTTCAGTTGGGTCTGGGCGGAGTCACCTAGTGCAG | 14200 fluorescence intensity (a.u.)
20 | AATGTTAACGGTGCATGTGGTTGGTTGATTTGATTAGTGACGGAGTCACCTAGTGCAG | 15300 fluorescence intensity (a.u.)
21 | CCAATTCGCCATCCGTCTGTCGACCGCATCTTAATATCCGCGGAGTCACCTAGTGCAG | 17400 fluorescence intensity (a.u.)
22 | TAGACTTTTTCTCACATGTTTGACCATTCGTCTTATTCAACGGAGTCACCTAGTGCAG | 11700 fluorescence intensity (a.u.)
23 | ATTGTTCGTCGAACTTTATCATATTATTAATCATCATATACGGAGTCACCTAGTGCAG | 8960 fluorescence intensity (a.u.)
